# Test results: the supplement of paper PMC7366291
# Structures can show the parent of a compound that is named as a salt. ± gives the standard deviation or the standard deviation of the averaged measurements.
# How the values were obtained:
# Conditions in all cases: 25 µM; exposure: 24-48 hpf
# [1] = system: Danio rerio Tg(wt1b:EGFP) embryo, pronephros; assay: glomerular separation, fold change vs DMSO control; higher = glomeruli further apart (abnormal)
# In short: (§1)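 Dechorionated Tg(wt1b:EGFP) zebrafish embryos were incubated at 28.5°C from 24 to 48 hpf with 25 μM compound in HEPES-buffered E3 containing 0.5% DMSO and 0.003% PTU. Distances and angles between 16 manually set points on maximum projections of dorsal pronephros images were measured in Fiji, with values over 2 SD from the feature mean excluded. Each feature is a fold change relative to the mean of same-day DMSO-treated embryos.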
# [2] = system: Danio rerio Tg(wt1b:EGFP) embryo, pronephros; assay: glomerular width (mean of left and right), fold change vs DMSO control; higher = wider glomerulus
# In short: as §1
# [3] = system: Danio rerio Tg(wt1b:EGFP) embryo, pronephros; assay: fraction of imaged embryos annotated as normal kidney; higher = less nephrotoxic; extreme values may be limits of the assay
# In short: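 Dechorionated Tg(wt1b:EGFP) zebrafish embryos were exposed in 12-well plates to 25 μM compound in 0.5% DMSO, 5 mM HEPES-buffered E3 with 0.003% PTU, from 24 to 48 hpf at 28.5°C. Tricaine-anaesthetised larvae were oriented dorsally in agarose-filled 96-well plates, and pronephroi were imaged by widefield fluorescence (470 nm, 10 z-slices). Each embryo was manually annotated from maximum projections. The read-out is the fraction of embryos per treatment assigned to the normal-kidney category.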
# [4] = system: Danio rerio Tg(wt1b:EGFP) embryo, pronephros; assay: pronephric angle neck segment to proximal convoluted tubule (mean of left and right), fold change vs DMSO control; higher = larger pronephric angle
# In short: as §1
Compound,glomerular separation [1],glomerular width [2],fraction of imaged embryos annotated as normal kidney [3],pronephric angle neck segment [4]
Cc1cccc(C)c1NC(=O)C(C)N (stereo not given) [Tocainide hydrochloride],1.08 ± 0.37,0.975 ± 0.0083,1,0.941 ± 0.048
CCN(CC)Cc1cc(Nc2ccnc3cc(Cl)ccc23)ccc1O [Amodiaquin dihydrochloride dihydrate],0.602 ± 0.18,0.999 ± 0.012,0.917,0.957 ± 0.016
COc1ccc2[nH]cc(CCNC(C)=O)c2c1 [Melatonin],0.974 ± 0.26,0.989 ± 0.026,0.917,1.02 ± 0.056
CN(CCCN1c2ccccc2CCc2ccccc21)CC(=O)c1ccc(Cl)cc1 [Lofepramine],1.23 ± 0.38,0.98 ± 0.035,0.917,1.09 ± 0.011
CS(=O)(=O)Nc1ccc([N+](=O)[O-])cc1Oc1ccccc1 [Nimesulide],3.39 ± 1.9,0.837 ± 0.056,0,1.38 ± 0.071
Clc1ccc(C(Cn2ccnc2)OCc2c(Cl)cccc2Cl)c(Cl)c1 (stereo not given) [Isoconazole],3.36 ± 1.9,0.669 ± 0.052,0.167,1.64 ± 0.076
C#C[C@]1(OC(C)=O)CC[C@H]2[C@@H]3CCC4=C[C@@H](OC(C)=O)CC[C@@H]4[C@H]3CC[C@@]21C [Ethynodiol diacetate],1.12 ± 0.65,0.958 ± 0.052,0.75,1.13 ± 0.057
CN1CCCN=C1/C=C/c1cccs1 [Pyrantel tartrate],0.9 ± 0.18,0.937 ± 0.024,0.917,1.074 ± 0.0072
CO[C@@H]1[C@@H](OC(N)=O)[C@@H](O)[C@H](Oc2ccc3c(O)c(NC(=O)c4ccc(O)c(CC=C(C)C)c4)c(=O)oc3c2C)OC1(C)C [Novobiocin sodium salt],0.71 ± 0.24,1.06 ± 0.038,0.75,0.9784 ± 0.0046
CCOC(=O)C1=C(C)NC(C)=C(C(=O)OC)C1c1cccc([N+](=O)[O-])c1 (stereo not given) [Nitrendipine],5.49 ± 1,0.6357 ± 0.0031,0,1.29 ± 0.044
CCn1nc(C(=O)O)c(=O)c2cc3c(cc21)OCO3 [Cinoxacin],1.07 ± 0.43,0.979 ± 0.031,0.8,1.05 ± 0.1
CC[N+](C)(C)c1cccc(O)c1 [Edrophonium chloride],1.26 ± 0.22,1.03 ± 0.026,0.833,0.876 ± 0.05
C[C@]12CCC(=O)C=C1CC[C@@H]1[C@@H]2C(=O)C[C@@]2(C)[C@H]1CC[C@]2(O)C(=O)CO [Cortisone],1.08 ± 0.37,1.13 ± 0.017,0.917,1.031 ± 0.0011
NC12CC3CC(CC(C3)C1)C2 [Adamantamine fumarate],0.809 ± 0.31,1.07 ± 0.033,0.917,1.03 ± 0.013
CCCCC(CC)CN1CN(CC(CC)CCCC)CC(C)(N)C1 (stereo not given) [Hexetidine],1.05 ± 0.29,0.9542 ± 0.0081,0.75,0.9331 ± 0.005
O=C(O)COCCN1CCN(C(c2ccccc2)c2ccc(Cl)cc2)CC1 (stereo not given) [Cetirizine dihydrochloride],0.855 ± 0.18,1.09 ± 0.012,1,1.03 ± 0.011
CN(C)[C@@H]1C(O)=C(C(=O)NCNCCCC[C@H](N)C(=O)O)C(=O)[C@@]2(O)C(O)=C3C(=O)c4c(O)cccc4[C@@](C)(O)[C@H]3C[C@@H]12 [Lymecycline],1.2 ± 0.48,0.916 ± 0.014,1,0.97 ± 0.023
COc1ccc(CC(C)NCC(O)c2ccc(O)c(NC=O)c2)cc1 (stereo not given) [Formoterol fumarate],0.928 ± 0.31,0.97 ± 0.051,0.917,1.05 ± 0.034
CN1CCc2cccc3c2[C@H]1Cc1ccc(O)c(O)c1-3 [R(-) Apomorphine hydrochloride hemihydrate],0.765 ± 0.25,0.954 ± 0.018,0.833,0.933 ± 0.042
CCC[C@@H]1C[C@@H](C(=O)N[C@@H]([C@H]2O[C@H](SC)[C@H](O)[C@@H](O)[C@H]2O)[C@H](C)Cl)N(C)C1 [Clindamycin hydrochloride],0.862 ± 0.2,0.964 ± 0.053,0.917,0.995 ± 0.013
C=CC(N)CCC(=O)O (stereo not given) [Vigabatrin hydrochloride],0.956 ± 0.33,1.129 ± 0.0097,0.917,1.05 ± 0.029
Cc1c(N(C)C)c(=O)n(-c2ccccc2)n1C [Amidopyrine],0.645 ± 0.17,1 ± 0.0092,0.917,1.01 ± 0.033
c1ccc(CC2=NCCN2)cc1 [Tolazoline hydrochloride],0.955 ± 0.4,1.03 ± 0.053,0.667,0.949 ± 0.013
CCC(=O)OCC(=O)[C@@]1(OC(=O)CC)[C@@H](C)C[C@H]2[C@@H]3CCC4=CC(=O)C=C[C@]4(C)[C@@]3(Cl)[C@@H](O)C[C@@]21C [Beclomethasone dipropionate],1.04 ± 0.69,1.16 ± 0.021,0.417,1.16 ± 0.091
CN(C)[C@@H]1C(O)=C(C(N)=O)C(=O)[C@@]2(O)C(O)=C3C(=O)c4c(O)ccc(Cl)c4[C@@H](O)[C@H]3C[C@@H]12 [Demeclocycline hydrochloride],0.928 ± 0.36,0.999 ± 0.045,0.5,1.06 ± 0.013
